# Laboratory results as given in PubChem BioAssay (NCI).
# Several values for one entry are separate records, joined by “and”; a condition that tells them apart may be missing. Equal values may be shown once. About 83,000 compounds went through this panel and 20% of them were active in at least one assay; those are over-represented in the sample as a whole.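 Percent growth is the endpoint: 0 to 100 indicates growth inhibition (40 means 60% inhibition), 0 means no net growth, and negative values indicate cell death.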 Activity calls are given as the source filed them. How the source made its calls: active means growth percent below 10; inactive means the rest.
# Tested on: MDA-MB-468 breast
# Experiment: NCI-60 one-dose screen, 48 h (100 = growth as untreated, 0 = no growth, -100 = all killed)
# Conditions: 10 µM unless noted
row,Structure (SMILES),growth
1,O=C(CN1C(=O)S/C(=C\C(Cl)=C\c2ccccc2)C1=O)NCCCn1ccnc1,-28.2% (active)
2,C=C1CC[C@@H]2[C@]3(C)COC(c4ccccc4)O[C@@H]3CC[C@@]2(C)[C@@H]1C/C=C1/C(=O)OC[C@H]1O (stereo not given in full),91.4% (inactive)
3,O=C(c1nn(-c2ccc(Cl)cc2)cc1O)n1nc(C(F)(F)F)cc1-c1ccccc1,32.8% (inactive)
4,C=C(C)[C@@H]1C[C@H](O)Cc2cc(F)ccc2N1,89.3% (inactive)
5,Cc1cc(N/N=C/c2nc(-c3ccc(Br)cc3)oc2C)c2cc(Br)ccc2n1,-5.21% (active)
6,CCOC(=O)/C=C1\S/C(=N\Nc2cc(=O)[nH]c3ccccc23)N(c2ccccc2)C1=O,105% (inactive)
7,COc1cc(-c2nn(-c3cccc(NC(=O)c4ccc(Cl)c(C(F)(F)F)c4)c3)cc2-c2ccncc2)ccc1Cl,54.4% (inactive)
8,Cc1c(CN(C)C)cc(C(C)C)cc1C(C)C,100% (inactive)
9,CN1CCN(Cc2ccc(NC(=O)c3cncc(C#Cc4ncc5ccccn45)c3)cc2C(F)(F)F)CC1,36.5% (inactive)
10,O=C(C1CCCCC1)[C@@H]1[C@]2(C(=O)NC3CCCCC32)[C@@H]2CCCN2[C@@]12C(=O)NC1CCC(Cl)CC12 (stereo not given in full),-67% [100 µM] (active)
11,O=C(O)CCCC(=O)O,94.9% (inactive)
12,CCOC(=O)Nc1ccc2c(ccn2C(=O)c2cccc(F)c2)c1,34.5% (inactive)
13,CC(=O)/C(N=Nc1ccc2oc(=O)ccc2c1)=C(\C)O,9.38% (active)
14,CCOC(=O)C1(C(=O)OCC)N=C(c2ccccc2)C=C1c1ccccc1,94.1% (inactive)
15,O=c1c2cccc3c(N4CCCC4)ccc(c32)c2nc3ccccc3n12,80.3% (inactive)
16,CC1(C)CC[C@]2(C(=O)Nc3ccccn3)CC[C@]3(C)C(=CC[C@@H]4[C@@]5(C)C/C(=C/c6cccnc6)C(=O)C(C)(C)[C@@H]5CC[C@]43C)[C@H]2C1,17.2% (inactive)
17,CN1C[C@@H](c2ccc(Cl)cc2)[C@]2(NC(=S)N(c3ccc(F)c(Cl)c3)C2=O)[C@@]12C(=O)NC1C=CC(Cl)=C[C@H]12 (stereo not given in full),48.8% (inactive)
18,NNC(=O)c1nc(N)n(-c2ccc(S(N)(=O)=O)cc2)n1,108% (inactive)
19,COc1ccc(/C=C2\C(=O)N=C3N2NC(c2cc(Br)ccc2O)C=C(C)N3c2ccccc2)cc1 (stereo not given),90.7% (inactive)
20,O=C(/C=C(O)/C=C/c1ccc(SC(F)(F)F)cc1)/C=C/c1ccc(SC(F)(F)F)cc1,100% (inactive)

row,Structure (SMILES),growth
1,COc1cc(C2C(C(=O)OCc3ccccc3)=C(C)NC(C)=C2C(=O)OCc2ccccc2)cc(OC)c1OC,11.6% (inactive)
2,CC(=O)c1cc2c(N)c(C(=O)Nc3ccccn3)sc2nc1C,57.3% (inactive)
3,NC(=O)CC1(c2ccccc2)CCCCC1,104% (inactive)
4,N#Cc1ccccc1OCC(=O)Nc1nc2c(s1)COc1ccccc1-2,98.7% (inactive)
5,CC1=C(C)C(=O)C(Nc2cccc(C(=O)OC(C)(C)C)c2)=C(Br)C1=O,-54% (active)
6,N#CC(C#N)=C(C#N)c1c[nH]c2ccccc12,38.8% (inactive)
7,Cc1ccc(/C=C/c2c(C(=O)/C=C/c3ccc(C(F)(F)F)cc3)c(C)nc3ccccc23)cc1,-57.4% (active)
8,N/C(=N\c1nc2ccccc2s1)NC(=O)Nc1cccc(Cl)c1,35.5% (inactive)
9,Cc1nc2cc(Nc3nc(Nc4ccc(F)cc4)nc(N4CCN(C)CC4)n3)ccc2n1Cc1ccccc1,-32.7% (active)
10,CC1CCC(C)(C)c2ccccc21 (stereo not given),99.6% (inactive)
11,O=CNc1c(Cl)cc2c(c1Cl)Cc1cc([N+](=O)[O-])ccc1-2,-3.02% (active)
12,OCCOc1c(Cl)cc(Cl)cc1Cl,127% (inactive)
13,Cc1sc2nc(NCc3ccccc3Cl)[nH]c(=O)c2c1C,101% (inactive)
14,Clc1nn2c(Cn3cnc4c(NCc5ccccc5)ncnc43)nnc2c2ccccc12,35.3% (inactive)
15,O=C(OC(OC(=O)c1cc(Cl)cc(Cl)c1)c1cccc2ccccc12)c1ccccc1 (stereo not given),111% (inactive)
16,CC1(C)OCC(COC(c2ccccc2)(c2ccccc2)c2ccccc2)O1 (stereo not given),109% (inactive)
17,NS(=O)(=O)c1cc2c(cc1Cl)NC=NS2(=O)=O,108% (inactive)
18,O=C(Nc1ccccc1-c1nc2ccccc2c(=O)[nH]1)c1cc2ccccc2[nH]1,86.9% (inactive)
19,N#CC(C#N)=C/C=C/c1cccc([N+](=O)[O-])c1,-56.4% (active) and -30.4% (active)
20,Oc1ccc(C2OCCO2)c2cccnc12,62.4% (inactive)
